The text below walks through data of PubChem BioAssay (NCATS).

Records with an inconclusive call do not appear. The source made the active and inactive calls. Calls follow the shape of the dose curve; as a rule, active = well fitted curve in the direction sought with a large enough effect; inconclusive = small, poorly fitted or top-dose-only effect, or another doubt; inactive = no such curve, though single readings can be large; an effect the other way counts as inactive or inconclusive.

Assay [1] is described as follows: qHTS assay to identify small molecule inhibitors of chordoma cells - UCH-1 (AID 1259355). Also: nearly all actives have a fitted effect of over 55% in size. Also: potency is read from the fitted curve at half-maximal effect; series mostly up to about 46 µM. In short, it runs like this:
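Cells (800/well) were seeded and left overnight at 37 C, 5% CO2, then treated with drugs at 15 concentrations plus a combination mix of auranofin, camptothecin, doxorubicin, rubitecan and topotecan. Viability after 48hr was read by CellTiter-Glo luminescence.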

A short description of assay [2]: qHTS assay to identify small molecule inhibitors of chordoma cells - UCH-2 (AID 1259356; also: potency is read from the fitted curve at half-maximal effect). (In general: qHTS replaces the single test concentration by a dilution series.)
Assay [3] in a line: P-glycoprotein substrates identified in KB-8-5-11 adenocarcinoma cell line, qHTS therapeutic library screen (AID 1346987). Also: nearly all actives have a fitted effect of over 65% in size. Also: potency is read from the fitted curve at half-maximal effect. In short, it runs like this:
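P-gp-mediated resistance screen: KB-8-5-11 cells treated 72 h with compounds in dose-response. CellTiter-Glo viability.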

Assay [4] in a line: P-glycoprotein substrates identified in KB-3-1 adenocarcinoma cell line, qHTS therapeutic library screen (AID 1346986). Also: nearly all actives have a fitted effect of over 60% in size. In short, it runs like this:
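Compounds were tested in dose-response against KB-3-1 and KB-8-5-11 cells at 37 degree C for 72 h, and viability was measured by luminescence. AC50 values came from curve fitting with class-based activity calls.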

As for `C#CCOc1ccc2c(C)cc(=O)oc2c1`, the Potency result in assay [1], in assay [2] and in assay [3] was “inactive” throughout.

`Cc1ccccc1OCC(O)CNCCOc1ccc(C(N)=O)cc1` (stereo unspecified): the Potency result in assay [1] and in assay [2] was “inactive” throughout.

On to `C[C@]12O[C@H](C[C@]1(O)CO)n1c3ccccc3c3c4c(c5c6ccccc6n2c5c31)CNC4=O`, for which the results for the Potency in assay [1], in assay [2] and in assay [3] were 11.2 µM (active), 10.3 µM (active) and 4.61 µM (active), respectively.

As for `C[C@@H]1CCC2[C@@H](C)[C@@H](O)O[C@@H]3O[C@@]4(C)CC[C@@H]1[C@@]23OO4` (stereo partly specified), the Potency result in assay [1] and in assay [2] was “inactive” each time. Moreover, in assay [3], the Potency was 10.3 µM (active).

As for `CO/N=C(\C(=O)N[C@@H]1C(=O)N2C(C(=O)O)=C(CSc3cnns3)CS[C@H]12)c1csc(N)n1`, the Potency result in assay [1] and in assay [2] was “inactive” each time.

For the molecule `Nc1c(N=Nc2ccc(-c3ccc(N=Nc4cc(S(=O)(=O)O)c5ccccc5c4N)cc3)cc2)cc(S(=O)(=O)O)c2ccccc12`, the Potency result in assay [1] and in assay [3] was “inactive” in each case.

Take `Cc1ccccc1`: the Potency result in assay [1], in assay [2] and in assay [3] was “inactive” in each case.

As to `CC(C)(C)NC(=O)[C@@H]1C[C@@H]2CCCC[C@@H]2CN1C[C@@H](O)[C@H](Cc1ccccc1)NC(=O)[C@H](CC(N)=O)NC(=O)c1ccc2ccccc2n1`, the Potency result in assay [1], in assay [2] and in assay [3] was “inactive” throughout.

Turning to `CCC1OC(=O)C[C@@H](O)[C@H](C)[C@@H](O[C@@H]2O[C@H](C)C[C@H](N(C)C)[C@H]2O)[C@@H](CC=O)C[C@@H](C)C(=O)/C=C/[C@]2(C)OC2C1C` (stereo partly specified), the Potency entry in assay [1] and in assay [2] was “inactive” in each case.

As for `CCNC(=O)[C@@H]1CCCN1C(=O)[C@H](CCCN=C(N)N)NC(=O)[C@H](CC(C)C)NC(=O)[C@@H](Cc1c[nH]c2ccccc12)NC(=O)[C@H](Cc1ccc(O)cc1)NC(=O)[C@H](CO)NC(=O)[C@H](Cc1c[nH]c2ccccc12)NC(=O)[C@H](Cc1cnc[nH]1)NC(=O)[C@@H]1CCC(=O)N1`, the Potency is 31.6 µM (active) in assay [1], 18.3 µM (active) in assay [2] and 8.2 µM (active) in assay [3].

Turning to `Cc1cc(/C=C/c2ccc3cc(N(C)C)ccc3[n+]2C)c(C)n1-c1ccccc1`, in assay [1], the Potency was 5.01 µM (active). The Potency entry in assay [2] and in assay [3] was “inactive” throughout.

For the molecule `CCOc1ccc(N=Nc2ccc(N)cc2N)cc1`, the Potency entry in assay [1] and in assay [2] was “inactive” throughout.

In the case of `CC1=C(/C=C/C(C)=C/C=C/C(C)=C/CO)C(C)(C)CCC1`, the Potency entry in assay [1], in assay [2] and in assay [3] was “inactive” in each case.

Regarding `CO[C@H]1C[C@H](O[C@H]2[C@H](C)[C@@H](O[C@@H]3O[C@H](C)C[C@H](N(C)C)[C@H]3OC(C)=O)[C@@H](C)C[C@]3(CO3)C(=O)[C@H](C)[C@@H](OC(C)=O)[C@@H](C)[C@@H](C)OC(=O)[C@@H]2C)O[C@@H](C)[C@@H]1OC(C)=O`, the Potency entry in assay [1] and in assay [2] was “inactive” each time.

`COC(=O)CCC(=O)CN`: the Potency result in assay [1] and in assay [2] was “inactive” each time.

`O=C(Nc1cccc(C(F)(F)F)c1)c1cc(Br)cc(Br)c1O`: the figures for the Potency in assay [1] and in assay [3] were 12.6 µM (active) and 1.3 µM (active), respectively.

With `CCN(CC)CCOc1ccc(-c2nc3cc(Cl)ccc3s2)cc1`, the Potency result in assay [1] and in assay [2] was “inactive” in each case. For the same molecule, the Potency in assay [3] was 18.4 µM (active).

Consider `COc1ccc2c3c1O[C@H]1C[C@@H](O)C=C[C@@]31CCN(C)C2`, for which the Potency entry in assay [1], in assay [4] and in assay [3] was “inactive” in each case.

For `O=C(COc1ccc(Cl)cc1)OCCNC12CC3CC(CC(C3)C1)C2`, the Potency entry in assay [1] and in assay [2] was “inactive” each time.

With `CCCCC(=O)N(Cc1ccc(-c2ccccc2-c2nn[nH]n2)cc1)[C@@H](C(=O)O)C(C)C`, the Potency entry in assay [1] and in assay [2] was “inactive” each time.

Take `CNC(C)[C@@H]1CC[C@@H](N)[C@@H](O[C@H]2[C@H](O)[C@@H](O[C@H]3OC[C@](C)(O)[C@H](NC)[C@H]3O)[C@H](N)C[C@@H]2N)O1` (stereo partly specified): the Potency result in assay [1] and in assay [2] was “inactive” each time.

Take `C#C[C@]1(O)CC[C@H]2[C@@H]3CCC4=CCCC[C@@H]4[C@H]3C(=C)C[C@@]21CC`: the Potency entry in assay [1] and in assay [2] was “inactive” each time.

On to `CC[C@@H](C(=O)O)[C@@H]1O[C@@H]([C@@H](C)[C@H](O)[C@H](C)C(=O)[C@H](CC)[C@H]2O[C@]3(C=C[C@@H](O)[C@]4(CC[C@@](C)([C@H]5CC[C@](O)(CC)[C@H](C)O5)O4)O3)[C@H](C)C[C@@H]2C)[C@@H](C)C[C@@H]1C`, for which the values for the Potency in assay [1], in assay [2] and in assay [3] were 3.55 µM (active), 8.2 µM (active) and 2.31 µM (active), respectively.

With `CC(C(=O)O)c1ccc(N2Cc3ccccc3C2=O)cc1` (stereo unspecified), the Potency entry in assay [1] and in assay [3] was “inactive” throughout.

Regarding `COC(=O)C1=C(C#N)NC(C)=C(C(=O)OC(C)C)C1c1cccc([N+](=O)[O-])c1` (stereo unspecified), the Potency result in assay [1] and in assay [2] was “inactive” each time.
